This is a sample that favours compounds with a hit; in the whole collection about 21% have one here.
HCV inh – HCV inhibition. Huh7.5.1 HCVcc-Cre infection, luciferase reporter, 44 h. Potency, µM (doses to about 41.8 µM), for the others: at the top dose activity change, negative = inhibition, usual class: inhibitors. hit rate 3.4% among 340,000. AID 651820; further: potency means the concentration at half of the fitted maximal effect; on the % scale 0 is the no-effect control and ±100 the full control effect
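A cell-based infection assay in which seeded cells (1,000 per well) receive test compound after 4 h, are inoculated with HCVcc-Cre at approximately 0.5 moi, and are incubated 44 h before luminescence detection.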
HCMV antiviral – human cytomegalovirus inhibition; HFF cells, HCMV-luciferase reporter, 72 h; stronger effect = lower value; activity change, negative = inhibition, % at 57.5 µM; hit rate 4.5% among 410,000; AID 1259415; in the data active means activity change below about -60%; inconclusive means no clear call, values can overlap the other calls; inactive means above about -39%; further: on the % scale 0 is the no-effect control and ±100 the full control effect
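Screen run at 2 compound doses on HFFs infected with reporter HCMV, MOI 1 PFU/cell. Luciferase activity from cell lysates at 72 h post infection gave inhibition relative to buffer-only and Salinomycin wells.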
Pf growth 96h – P. falciparum growth inhibition at 96 hours | P. falciparum luciferase reporter growth, 96 h | Potency, µM (series often up to 28.7 µM), inactives show top-dose activity change, negative = inhibition, usual class: inhibitors | hit rate 6.9% among 320,000; further: potency means the concentration at half of the fitted maximal effect; on the % scale 0 is the no-effect control and ±100 the full control effect
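Two-generation exposure (96 h) targets delayed-death phenotype. Reporter parasites carrying integrated firefly luciferase, in red cells at 2% hematocrit and 0.05% parasitemia final, kept at 37 C, 5% CO2; luminescence loss indicates inhibition.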
CHX counter – counter-screen hit for Shiga toxin inhibitors, cycloheximide; cell reporter, cycloheximide protein synthesis inhibition counterscreen; max response, %; hit rate 12% among 300,000; in the data active means max response mostly above about 13%, no sharp cut-off; inactive means mostly below about 14%; further: read at 38.3 µM for the half of the compounds with a filed dose; 0% is about no effect
Pf growth 48h – P. falciparum growth inhibition at 48 hours (one generation); P. falciparum luciferase growth in erythrocytes, 48 h; hit rate 5.9% among 310,000; AID 504832; Potency, µM (highest dose often 28.7 µM), inactives show at the top dose activity change, negative = inhibition, actives largely listed as inhibitors; further: potency means the concentration at half of the fitted maximal effect; on the % scale 0 is the no-effect control and ±100 the full control effect
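First compound was added to culture medium, then infected red cells at 0.1% parasitemia and 2% hematocrit (final). After incubation at 37 C under 5% CO2, luciferase detection reagent was dispensed and light output recorded.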
Shiga toxin inh – blocks Shiga toxin action in Vero cells | Vero cells, Shiga toxin protein synthesis inhibition reporter | inhibition, % at 38.7 µM | hit rate 9.2% among 290,000 | AID 2315; in the data active means inhibition mostly above about 28%, no sharp cut-off; inactive means mostly below about 43%; further: 0% is about no effect
An asterisk follows results filed as active; ? = inconclusive; · = no result given; [ ] = remark or other dose. Unless noted, the call rests on the fitted dose curve; in most records, active means well fitted inhibition curve with a large enough effect; inconclusive means small, poorly fitted or top-dose-only effect, or another doubt; inactive means no such curve, though single readings can be large or run the other way.

SMILES	HCV inh	HCMV antiviral	Pf growth 96h	CHX counter	Pf growth 48h	Shiga toxin inh
Cc1ccc2[nH]c(=O)c(CN(Cc3cccs3)Cc3nnnn3Cc3ccccc3)cc2c1	5%	-18	-13%	-1	12µM*	-5
Cc1c(C(=O)OCc2ccccc2)[nH]c2c1C(=O)CC(c1ccco1)C2 (configuration not stated)	?	·	3%	-3	1.5µM*	-8
CC(C)(C)c1cc(CP(=O)(c2ccccc2)c2ccccc2)cc(C(C)(C)C)c1O	16µM*	-14	?	13*	?	·
COc1ccc(OC)c(NC(=O)CSc2nc(=O)n(CCN3CCOCC3)c3c2CCCC3)c1	-2%	-8	?	·	-9%	·
CC(=O)c1c(C)oc2ccc(OCc3ccccc3)cc12	?	41	43%	31*	53%	63*
Oc1ccc(-c2csc(-c3ccccc3)n2)cc1O	4.5µM*	43	-28%	33*	105%	71*
COc1ccc(-c2nnc(OC)c3ccccc23)cc1	-1%	?	?	-3	?	-6
COCCNC(=O)c1sc2ncccc2c1-n1c(C)ccc1C	·	-4	·	·	·	·
COCC(=O)N(C)c1nnc(-c2ccccn2)s1	11%	51	7%[5.75 µM]	41*	100%	57*
CCC(C)C(N)C(=O)N1CCCC1C(=O)NC(C(=O)O)C(C)CC (configuration not stated)	-11%	72	·	·	·	·
Nn1c(SCc2cccc(Br)c2)nnc1-c1ccncc1	3%	-8	0%	-2	-6%	-3
Cn1nc(C(=O)Nc2ccc(S(=O)(=O)N3CCCCC3)cc2)c2ccccc2c1=O	-10%	13	8.3µM*	9	?	-8
COc1cc(C2c3c(oc4ccccc4c3=O)C(=O)N2Cc2ccccc2Cl)ccc1O (configuration not stated)	·	1	·	·	·	·
CN(C)S(=O)(=O)N1CCC(Oc2ccc(C(=O)N3CCCCCCC3)cc2)CC1	?	23	-19%	62*	?	117*
COc1ccc(S(=O)(=O)N2CCC(C(N)=O)CC2)cc1C(=O)N1CCCCCC1	-4%	-2	40%	1	0%	-4
CCOC(=O)C1=NN(c2ccccc2)C2(S1)SC(C(C)=O)=C(C)N2c1ccccc1 (configuration not stated)	?	?	·	9	0%	-12
Fc1cccc(Cl)c1CN1CCN(c2nc3ccccc3s2)CC1	2%	23	129%	53*	66%	159*
CCOC(=O)c1sc2nc(SCC(=O)NCc3ccco3)n(Cc3ccccc3)c(=O)c2c1C	-3%	-29	78%	-1	-7%	10
CC(C)CSc1nc(N2CCOCC2)c2c(c1C#N)CC(C)(C)SC2	-6%	0	?	0	9.3µM*	-11
COc1ccc(CCNc2ncnc3sc(C)cc23)cc1OC	2.2µM*	-70*	60%	1	5.2µM*	-1
C=CCNC(=S)Nc1ccc(Br)cc1F	?	?	89%	19	35%	1
Cn1c(CCN2CCCCC2)nc2cc(NC(=O)Nc3ccccc3)ccc21	13%	?	82%	-3	?	-7
Cc1ccc2c(c1)C1CN(C)CCC1N2C(=S)NC(=O)c1ccc(Cl)cc1Cl (configuration not stated)	23%	-16	5.9µM*	-2	?	-3
NS(=O)(=O)c1cccc(C(=O)NC2CCSc3ccccc32)c1 (configuration not stated)	14%	-29	8%	4	-23%	-1
COc1ccc(OCC(=O)OCc2cc(=O)n3cc(C)sc3n2)cc1	·	3	·	·	·	·
SMILES	HCV inh	HCMV antiviral	Pf growth 96h	CHX counter	Pf growth 48h	Shiga toxin inh
COC(=O)c1ccccc1	·	22	·	·	·	·
Cc1cc2ccccc2n1CCNC(=O)c1ccc(S(=O)(=O)N2CCOCC2)cc1	25%	37	0%	-2	4.1µM*	3
COc1cc(C(=O)Nc2nc3ccc4nc(C)sc4c3s2)cc(OC)c1OC	?	23	6%	12	8%	-12
CCCCOCCCNC(=O)c1cccs1	0%	-9	-13%	1	?	-6
COc1ccc(NS(=O)(=O)c2ccc3c(c2)CCCN3C(C)=O)cc1	22%	?	?	4	-9%	-2
Cc1cc(-n2c(SCc3ccccc3F)nc3[nH]ncc3c2=O)ccc1Cl	·	-64*	·	·	·	·
CCc1ccccc1NC(=O)CN1CCN(CC(=O)Nc2ccc(-c3ccccc3)cc2)CC1	4%	14	0%	-2	14%	-8
CCc1ccc(CN2CCC(n3nccc3NC(=O)c3ccccc3C)CC2)cc1	14µM*	-35	?	-7	?	-13
Cc1ccccc1CN1CCN2C(C(=O)NCC3CCOCC3)=COC2=NC1=O	·	0	·	·	·	·
CCOC(=O)N/N=C1\CCS(=O)(=O)c2ccc(Cl)cc21	8%	2	-23%	-2	-2%	9
C#Cc1ccc([C@@H]2C=C(C(=O)NC3CC3)O[C@H](OCCCCO)C2)cc1	-16%[8.37 µM]	-6	?	1	?	-3
CC(=O)c1cccc(NC(=O)N2CCCc3ccccc32)c1	0%	?	-17%	21*	83%	58
C#Cc1ccc([C@@H]2C=C(C(=O)N3CCOCC3)O[C@H](OCCCCO)C2)cc1	-2%	-9	?	-1	?	-5
Cc1cc(S(=O)(=O)Nc2ccc(-c3ccc(N4CCCCC4)nn3)cc2)c(C)cc1Cl	·	-30	·	·	·	·
CCN(CC)c1ccc2cc(C(N)=O)c(=N)oc2c1	-26%	-2	33%	41*	35%	42
O=C(Nc1cccc(S(=O)(=O)N2CCOCC2)c1)c1ccc2ccccc2n1	?	20	-25%	30*	?	34
Cc1ccc(C(=O)N/N=C/c2ccc(-c3ccc(Br)cc3[N+](=O)[O-])o2)o1	?	15	?	18*	9.3µM*	25
CCCOc1ccc(-c2nn(-c3ccccc3)cc2C2NC(=O)NC(C)=C2C(=O)OC(C)C)cc1 (configuration not stated)	·	-35	·	·	·	·
CCCC(=O)Nc1cc(-c2nc3ncccc3o2)ccc1Cl	-7%	-10	?	6	-37%	-10
O=C(O)/C=C/c1cn(Cc2ccccc2Cl)nc1-c1ccccc1	10%	0	-11%	6	9%	15
CN1C(=O)Cc2cc(S(=O)(=O)N3CCOCC3)ccc21	3%	5	4.7µM*	1	-8%	10
CCc1nn(CC(=O)Nc2ccc(Br)c(C)c2)c(=N)s1	?	-33	54%[5.75 µM]	4	21%	26
CC(=O)Nc1nc2c(C)cc(NC(=O)C3CCCCC3)cc2s1	-1%	10	2%	32*	99%	74*
CC(C)(C)C(=O)NC(=S)NNC(=O)c1ccc(Cl)cc1Cl	?	0	?	3	?	30
CC(=O)N/C(=C/c1ccc2c(c1)OCO2)C(=O)Nc1ccccc1	6%	-15	?	27*	29%	80*
